# Source: PubChem BioAssay (NCATS)
# Results filed as inconclusive are left out. Entries that show only a call come without a potency. The source made the active and inactive calls. Unless noted, calls follow the shape of the dose curve; as a rule, active = well fitted curve in the direction sought with a large enough effect; inconclusive = small, poorly fitted or top-dose-only effect, or another doubt; inactive = no such curve, though single readings can be large; an effect the other way counts as inactive or inconclusive.
# Legend:
# [1] = target: Voltage-gated inwardly rectifying potassium channel KCNH2 (Homo sapiens) (UniProt Q12809); assay: qHTS Assay for Small Molecule Inhibitors of the Human hERG Channel Activity (AID 588834);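 also: lower thallium flux fluorescence means stronger hERG block; nearly all actives have a fitted effect of over 50% in size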; also: potency is read from the fitted curve at half-maximal effect
# Procedure, shortened: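 U2OS cells transduced with hERG via BacMam (MOI ~100), plated 2000/well, loaded with FluxOR thallium dye, compound ~10 min, then stimulation buffer; fluorescence decrease read kinetically; AC50 from Hill fits.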
# [2] = target: Glutaminase kidney isoform, mitochondrial (Homo sapiens) (UniProt O94925); assay: qHTS for Inhibitors of Glutaminase (GLS): LOPAC Validation (AID 624146);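 also: glutamate product detected by oxidase and peroxidase coupled Amplex red fluorescence gain; series mostly up to about 46 µM; nearly all actives have a fitted effect of over 60% in size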
# Procedure, shortened: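 Human kidney-isoform GLS in 45 mM KH2PO4 pH 8.2, 0.02% Tween-20, with compound, started with 1mM L-Glutamine (added stock). Glutamate oxidase/HRP/Amplex red coupled fluorescence read at start and after 30 min at RT.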
# [3] = qHTS of Trypanosoma Brucei Inhibitors: LOPAC Validation (AID 624147)
# Procedure, shortened: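 Screened from lowest to highest concentration, compounds were pinned into TbPYK/substrate mixtures, and ADP (130 uM final) was added. Plates sat at room temperature for 45 min prior to Kinase-Glo Plus detection by luminescence.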
# [4] = target: Luciferin 4-monooxygenase (Photinus pyralis) (UniProt P08659); assay: Biochemical firefly luciferase enzyme assay for NPC (AID 624030);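 also: purified P. pyralis luciferase at 10 nM with luciferin and ATP substrate; series mostly up to about 59 µM; nearly all actives have a fitted effect of over 70% in size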
# Procedure, shortened: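 Counter-screen for direct inhibition of the luciferase enzyme by approved-drug library compounds, run at 10 nM enzyme in 50 mM Tris acetate (final). Luminescence was read within 5 min of enzyme-buffer addition and normalized to PTC124 versus DMSO (0%).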
# [5] = S16 Schwann cell viability assay (CellTiter-Glo assay) (AID 624031);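 also: cellular ATP luminescence as a viability measure; series mostly up to about 58 µM; nearly all actives have a fitted effect of over 70% in size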
# Procedure, shortened: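 This viability control uses native rat S16 Schwann cells grown in DMEM plus 10% FBS. After a 24 h compound treatment at 37 °C, CellTiter-Glo luminescence reports ATP content, scaled against DMSO-treated and cell-free wells.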
# [6] = S16 Schwann cell PMP22 intronic element firefly luciferase assay (AID 624032); also: series mostly up to about 58 µM; nearly all actives have a fitted effect of over 30% in size
# Procedure, shortened: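 Rat S16 Schwann cells stably carrying a PMP22 intronic element-driven Fluc reporter were seeded overnight, then exposed to compounds for 24 h at 37 °C. Luminescence was normalized to PTC124 (positive control) and DMSO (0% activity).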
# [7] = S16 Schwann cell PMP22 intronic element beta-lactamase assay (AID 624044; calls by dose curve; also: nearly all actives have a fitted effect of over 15% in size)
# Procedure, shortened: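 Rat S16 Schwann cells with beta-Lac driven by a PMP22 intronic element, compound-treated 24 h at 37 °C. LiveBLAzer FRET B/G read: 460 nm normalized to potassium clavulanate vs DMSO; 535 nm FRET as viability; concentration-effect curves classified.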
# Sequence of Voltage-gated inwardly rectifying potassium channel KCNH2 (Homo sapiens) (Q12809 whole entry, looked up): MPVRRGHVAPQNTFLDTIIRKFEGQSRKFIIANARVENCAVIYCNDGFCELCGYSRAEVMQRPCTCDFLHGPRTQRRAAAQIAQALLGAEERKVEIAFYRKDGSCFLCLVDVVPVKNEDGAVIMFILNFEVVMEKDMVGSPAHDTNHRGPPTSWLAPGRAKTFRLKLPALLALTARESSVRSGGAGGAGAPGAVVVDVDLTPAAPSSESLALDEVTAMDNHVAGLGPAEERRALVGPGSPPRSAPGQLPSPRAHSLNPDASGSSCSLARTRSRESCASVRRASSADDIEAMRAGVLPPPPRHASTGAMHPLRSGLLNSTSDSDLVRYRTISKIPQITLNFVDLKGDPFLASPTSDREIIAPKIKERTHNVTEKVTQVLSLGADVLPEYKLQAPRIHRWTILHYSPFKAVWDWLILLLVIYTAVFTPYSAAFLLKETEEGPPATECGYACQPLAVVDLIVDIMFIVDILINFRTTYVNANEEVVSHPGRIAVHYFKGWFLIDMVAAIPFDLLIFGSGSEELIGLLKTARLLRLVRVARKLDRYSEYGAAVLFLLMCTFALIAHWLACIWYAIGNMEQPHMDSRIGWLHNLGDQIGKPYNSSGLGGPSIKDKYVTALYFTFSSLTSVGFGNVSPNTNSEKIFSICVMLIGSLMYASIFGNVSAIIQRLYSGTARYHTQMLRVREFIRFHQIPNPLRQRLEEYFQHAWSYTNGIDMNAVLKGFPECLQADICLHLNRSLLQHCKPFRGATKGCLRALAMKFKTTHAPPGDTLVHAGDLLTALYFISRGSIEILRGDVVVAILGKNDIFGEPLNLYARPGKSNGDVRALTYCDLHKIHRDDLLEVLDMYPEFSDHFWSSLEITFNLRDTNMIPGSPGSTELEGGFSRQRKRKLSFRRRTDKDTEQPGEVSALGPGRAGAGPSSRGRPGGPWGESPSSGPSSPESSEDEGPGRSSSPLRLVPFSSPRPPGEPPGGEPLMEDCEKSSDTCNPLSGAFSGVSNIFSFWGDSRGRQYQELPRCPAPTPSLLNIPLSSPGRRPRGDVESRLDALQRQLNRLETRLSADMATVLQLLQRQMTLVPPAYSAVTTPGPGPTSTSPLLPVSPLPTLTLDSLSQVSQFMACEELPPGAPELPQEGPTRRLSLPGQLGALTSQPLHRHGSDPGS
# Sequence of Glutaminase kidney isoform, mitochondrial (Homo sapiens) (O94925 whole entry, looked up, canonical isoform): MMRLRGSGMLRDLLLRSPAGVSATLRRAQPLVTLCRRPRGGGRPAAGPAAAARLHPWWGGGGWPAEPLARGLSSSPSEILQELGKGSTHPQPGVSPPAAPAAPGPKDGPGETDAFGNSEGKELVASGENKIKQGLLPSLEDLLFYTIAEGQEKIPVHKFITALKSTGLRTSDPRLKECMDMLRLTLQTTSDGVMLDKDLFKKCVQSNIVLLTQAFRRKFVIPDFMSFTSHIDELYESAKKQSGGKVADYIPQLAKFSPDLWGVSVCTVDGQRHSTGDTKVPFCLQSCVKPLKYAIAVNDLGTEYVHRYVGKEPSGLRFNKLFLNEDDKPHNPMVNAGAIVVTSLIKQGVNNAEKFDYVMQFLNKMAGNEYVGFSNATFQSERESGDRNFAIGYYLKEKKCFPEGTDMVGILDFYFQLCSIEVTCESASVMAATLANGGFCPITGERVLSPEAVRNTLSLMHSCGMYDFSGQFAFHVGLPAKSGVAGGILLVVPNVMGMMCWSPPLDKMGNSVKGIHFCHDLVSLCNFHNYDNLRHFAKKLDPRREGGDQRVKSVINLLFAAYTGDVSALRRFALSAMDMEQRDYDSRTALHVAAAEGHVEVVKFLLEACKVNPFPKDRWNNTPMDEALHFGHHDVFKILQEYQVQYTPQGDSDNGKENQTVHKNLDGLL
# Sequence of Luciferin 4-monooxygenase (Photinus pyralis) (P08659 whole entry, looked up): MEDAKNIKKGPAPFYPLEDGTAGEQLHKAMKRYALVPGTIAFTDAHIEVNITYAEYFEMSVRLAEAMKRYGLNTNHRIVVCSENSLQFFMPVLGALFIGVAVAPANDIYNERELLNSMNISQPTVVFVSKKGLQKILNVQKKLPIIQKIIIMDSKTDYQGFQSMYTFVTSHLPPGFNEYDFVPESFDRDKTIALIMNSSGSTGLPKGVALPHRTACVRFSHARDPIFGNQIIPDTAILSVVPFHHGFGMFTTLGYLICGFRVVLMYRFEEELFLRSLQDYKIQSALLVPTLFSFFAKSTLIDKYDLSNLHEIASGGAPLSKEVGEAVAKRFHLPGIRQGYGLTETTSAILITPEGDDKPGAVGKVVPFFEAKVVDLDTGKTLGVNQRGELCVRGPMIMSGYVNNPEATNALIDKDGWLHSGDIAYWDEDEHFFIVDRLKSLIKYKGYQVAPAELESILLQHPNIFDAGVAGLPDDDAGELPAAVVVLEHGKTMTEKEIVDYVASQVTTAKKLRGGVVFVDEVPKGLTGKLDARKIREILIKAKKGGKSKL
smiles,measurement,setting,value
NC(=NCCC[C@H](N)C(=O)O)N[N+](=O)[O-],Potency,[1],inactive
same,Potency,[2],inactive
same,outcome,[3],inactive
c1ccc(CCCN2CCN(CCOC(c3ccccc3)c3ccccc3)CC2)cc1,Potency,[1],501 nM (active)
same,Potency,[2],inactive
same,outcome,[3],inactive
C#CC1(O)CCC2C3CCC4=CC(=O)CCC4(C)C3CCC21C (stereo unspecified),Potency,[4],inactive
same,Potency,[5],inactive
same,Potency,[6],inactive
same,Potency,[7],inactive
NCCc1c[nH]c2ccc(O)cc12,Potency,[1],inactive
same,Potency,[2],inactive
same,outcome,[3],inactive
O=C(Cc1ccc(Cl)c(Cl)c1)N1CCCCC1CN1CCCC1 (stereo unspecified),Potency,[2],inactive
same,outcome,[3],inactive
CC(=O)OCC1=C(C(=O)O)N2C(=O)[C@@H](N)[C@@H]2SC1,Potency,[4],inactive
same,Potency,[5],inactive
same,Potency,[7],inactive
C[C@]12CCC3C(CC[C@H]4C[C@H](O)CC[C@]34C)C1CC[C@@H]2C(=O)CO (stereo partly specified),Potency,[1],inactive
same,Potency,[2],inactive
same,outcome,[3],inactive
